# Bioassay records: PubChem, several laboratories
# PfGluPho inh – PfG6PD (Plasmodium falciparum) enzyme inhibition. PfGluPho enzyme, NADPH resazurin-diaphorase fluorescence. inhibition, % at 20 µM. 350,000 compounds, 0.78% hits. AID 504690;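 active = inhibition reaching at least a set limit at 20 µM in the primary screen, cut at about 59% in these data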
# FAS-TE inh – blocks the thioesterase domain of human fatty acid synthase | AID 602261 | 360,000 compounds, 0.67% hits | inhibition, % at 15 µM | P49327 | recombinant FAS-TE, OMFH fluorogenic substrate, fluorescence endpoint;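 active = compounds whose normalised, plate-corrected inhibition of enzyme fluorescence in the single-dose primary screen is 50% or more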
# Neddylation inh – blocks human cullin neddylation | TR-FRET cullin neddylation, biochemical | calls only at 25 µM | 360,000 compounds, 0.58% hits; in the data active = inhibition above about 36%
# proKLK7 act – activators of human kallikrein-7 zymogen; P49862; purified proKLK7, EDANS-DABCYL substrate fluorescence; 100% is mature enzyme control, 0% vehicle; activation, % at 7 µM; 370,000 compounds, 0.9% hits; AID 652039;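 active = activation above the mean of all tested compounds plus 3 SD, computed per campaign excluding outliers beyond control limits, cut at about 13% in these data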
# PfG6PD confirm – confirmation of Plasmodium falciparum G6PD inhibitors; 2,400 compounds, 34% hits; recombinant PfGluPho, NADPH-diaphorase-resazurin fluorescence; shares compounds with PfGluPho inh; inhibition, % at 20 µM;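 active = inhibition of at least 50% at 20 µM in any single replicate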
# Diaph ctr 10uM – diaphorase inhibition or oxidation at 10 uM NADPH. inhibition, % at 20 µM. shares compounds with PfGluPho inh. AID 504862. diaphorase-coupled resazurin reduction, fluorescence, NADPH 10 uM. 820 compounds, 39% hits;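 active = average inhibition reaching 50% or more with the compound at 20 µM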;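 also: resorufin red fluorescence formed as diaphorase reduces resazurin using NADPH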
# Diaph ctr 30uM – counter-screen for P. falciparum G6PD inhibitors: diaphorase inhibitors, oxidizers; 820 compounds, 29% hits; shares compounds with PfGluPho inh; inhibition, % at 20 µM; Diaphorase/resazurin coupled assay, resorufin fluorescence, 30 uM NADPH;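 active = inhibition averaging 50% or more, tested at 20 µM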
# Numbers stand for hits; 0 = inactive; - = not tested or not shown. An excerpt weighted towards active compounds, which were near 2.7% of everything screened.
SMILES,PfGluPho inh,FAS-TE inh,Neddylation inh,proKLK7 act,PfG6PD confirm,others
CCOC(=O)c1sc(N/N=C/c2ccccc2)nc1C,66,0,0,0,0,
C=CCNC(=O)N1CCN(Cc2nc3ccccc3c(=O)[nH]2)CC1,-,-,-,0,-,
COc1cc(N(C)C)ccc1C=c1c2ccccc2n2c1cc(-c1ccccc1)[n+]2C,83.0,0,0,0,76.0,Diaph ctr 10uM=0;Diaph ctr 30uM=0
O[C@H](COc1cc(F)cc(F)c1)CN1CCC(C(O)(c2ccccc2)c2ccccc2)CC1,-,-,-,0,-,
C=CCn1c2ccccc2c(=O)c2cc(C#CC[C@@H](C)O)ccc21,67,0,-,0,0,
COC(=O)CC[C@H](/C=C/C(=O)OC(C)(C)C)Sc1ccc(C(C)(C)C)cc1,-,-,-,0,-,
CCC(=O)N1CCCC(C(=O)NCc2ccc(C(C)C)cc2)CC1 (stereo not given),-,0,0,0,-,
CCOC(=O)c1cnc2ccc(C)cc2c1Sc1ccccc1C(=O)OC,104,0,0,0,48,Diaph ctr 10uM=0;Diaph ctr 30uM=0
CCCn1c(/C=C/c2ccccc2)nc2ccccc21,59,0,-,0,0,
CCOc1ccccc1N1CSC2=C(C#N)C(c3c(OC)ccc4ccccc34)CC(=O)N2C1 (stereo not given),74,0,0,0,0,
CCN(CC)CCCNC(=O)CSc1nc(-c2ccc(F)cc2)cc(C(F)(F)F)n1,0,0,0,0,-,
Cc1cc(C)c2c(n1)SCC(=O)N2CC(=O)Nc1cccc(Cl)c1,0,0,0,0,-,
COC[C@H]1CCCN1c1cccc2c1S(=O)(=O)N(C1CC1)CCCO2,-,-,-,0,-,
O=c1c2ccccc2sn1-c1ccccc1,112,0,0,0,114,Diaph ctr 10uM=0;Diaph ctr 30uM=0
O=c1[nH]c2ccccc2nc1-c1ccc(Cl)cc1,0,0,0,0,-,
COc1ccc(Cn2cc(COC(=O)NCC(C)C)nn2)cc1,-,-,-,0,-,
COC(=O)CN1CCN(C(=O)c2nocc2C)CC1,-,-,-,0,-,
O=C(NCCCN1CCN(c2ccc(F)cc2)CC1)NCc1ccccc1,-,-,-,0,-,
C#CCN(CC=C)Cc1ccc(OC)cc1OC,-,-,-,0,-,
CCOC(=O)c1cnc2ccc(C(=O)OC)cc2c1NCCN1CCOCC1,71,0,0,0,0,
COC(=O)[C@H]1C[C@@]2(C)c3ccccc3N(S(=O)(=O)c3ccccc3)[C@H]2N1,-,-,-,0,-,
Cc1cccc(C(=O)OCC(=O)NC2CCCCCCC2)c1,0,0,0,0,-,
COc1ccc(-n2c(SC/C=C/c3ccccc3)nnc2-c2cccs2)cc1,-,-,-,0,-,
COC(=O)c1cc(C(C)c2ccccc2O)n2ccccc12 (stereo not given),-,-,-,0,-,
O=C(CNC(=O)c1ccco1)N/N=C/c1ccc(O)cc1O,0,0,0,0,-,
SMILES,PfGluPho inh,FAS-TE inh,Neddylation inh,proKLK7 act,PfG6PD confirm,others
CC(C)c1cccc(-c2csc(C(C)(O)c3ccccc3)n2)c1 (stereo not given),-,0,0,0,-,
COc1ccc2nc(NC(=S)N(C)C)sc2c1,70,0,0,0,0,
CCOc1ccccc1/C=N/NC(=O)c1cccc(S(=O)(=O)N(CC)CC)c1,110.4,0,0,0,60.5,Diaph ctr 10uM=63.9;Diaph ctr 30uM=53.5
O=c1c2ccccc2sn1-c1cccc(Cl)c1,128,0,0,0,104,Diaph ctr 10uM=0;Diaph ctr 30uM=0
Cc1cc(=O)oc2cc(OCC(=O)N3CCOCC3)ccc12,68,0,0,0,0,
O=C(NCCO)c1ccc2nc(-c3ccco3)c(-c3ccco3)nc2c1,72,0,0,0,0,
COc1ccc(-c2nnc3ccc(SCC(=O)N4CCCC4)nn23)cc1,0,0,0,0,-,
COc1ccc(-c2nc(C#N)c(NCc3ccc(F)cc3)o2)cc1OC,0,0,-,0,-,
COc1ccc(NC(=O)c2ccc3[nH]c(C)c(C)c3c2)c(OC)c1,62,0,0,0,0,
CCn1c(C)c(C(C)=O)c(N2CCN(c3ccccc3)CC2)nc1=S,0,0,0,0,-,
COc1ccc(C[C@@H]2OC3(C=CC(=O)C=C3)O[C@H]2Cc2ccc(OC)cc2)cc1,62,0,0,-,0,
Nc1ccccc1S(=O)(=O)c1ccccc1N,0,0,0,0,-,
COc1c(/C=N/Nc2ccc([N+](=O)[O-])cc2[N+](=O)[O-])c(C)nn1-c1ccccc1,0,0,0,0,-,
COc1ccc(-c2c(C)oc3c(CN4CCN(CCO)CC4)c(O)ccc3c2=O)cc1OC,0,0,-,0,-,
Cc1ccc(N2CSC3=C(C#N)C(c4cccs4)CC(=O)N3C2)cc1 (stereo not given),70,0,0,0,0,
COC1(OC)C=CC(=O)C=C1NC(=O)c1ccccc1OC(C)=O,63,0,0,0,64,Diaph ctr 10uM=0;Diaph ctr 30uM=0
Cc1cccc(/C=C2/Sc3ccc(C(=O)NCCN4CCCC4)cc3NC2=O)c1,0,0,0,0,-,
CCOc1ccc(Cl)cc1/C=N/NC(=O)CNC(=O)c1ccccc1,118,0,0,0,92,Diaph ctr 10uM=93;Diaph ctr 30uM=85
COc1ccc(OC)c(S(=O)(=O)N2CCCCC2C(=O)N2CCN(c3ccc(F)cc3)CC2)c1 (stereo not given),-,-,-,0,-,
CCOc1cc(/C=N/Nc2nnc(C)n2N)ccc1O,59,0,0,0,0,
COc1cc(OC)c2c(=O)cc(-c3ccccc3)oc2c1,0,0,-,0,-,
COc1ccc(COc2cc(-c3cccc(OC)c3)nc3ccc(NC(=O)c4ccc(C)cc4)cc23)cc1,0,0,0,0,-,
COc1cc(-c2cc(=O)c3c(O)c(OC)c(OC)c(O)c3o2)ccc1O,88,0,0,0,82,Diaph ctr 10uM=0;Diaph ctr 30uM=0
O=c1c2cc3cc(Cl)ccc3nc2ncn1N1CCCCC1,-,-,-,0,-,
C/C(=N\Nc1ccc([N+](=O)[O-])cc1)c1cccc(N)c1,111,0,0,0,0,
Nc1nonc1-n1nnc(C(=O)N/N=C/c2cccc(Cl)c2)c1-c1ccc2c(c1)OCO2,119.1,0,-,0,98.7,Diaph ctr 10uM=86.9;Diaph ctr 30uM=66.5
COC(=O)C(NS(=O)(=O)c1ccc(C)cc1)c1ccccc1 (stereo not given),0,0,0,0,-,
